# These entries were drawn from the full list.
# PostGolgi ctrl = growth of the yeast control strain, post-Golgi counter-screen | efflux-deficient yeast background strain, growth absorbance A615, 16 h | inhibition, % at 10 µM | 5% of 98,000 active | AID 738
# CYP2C19 inh = inhibitors of human CYP2C19 | 21% of 96,000 active | P33261 | inhibition, % at 5 µM | CYP2C19 Supersomes, luciferin-H EGE luminescence, 30 min | AID 778;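 active means CYP2C19 inhibition above a set limit at 5 µM in the primary screen, cut at about 50% in these data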;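 further: plate controls were negative control wells for no effect and 2.5 mM tranylcypromine positive control for full effect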
# CYP2C9 activ = CYP2C9 (human) activation; P11712; recombinant CYP2C9, luciferin-H conversion, luminescence; hits give high values; factor 1 = untreated enzyme, 0 = blocked; activation factor at 5 µM; 1.4% of 96,000 active;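 active means activation factor of 2 or more for CYP2C9 at a 5 µM dose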;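 further: 0 = sulfaphenazole-blocked wells and 1 = vehicle-only wells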
# Target sequence (P11712 whole entry, looked up): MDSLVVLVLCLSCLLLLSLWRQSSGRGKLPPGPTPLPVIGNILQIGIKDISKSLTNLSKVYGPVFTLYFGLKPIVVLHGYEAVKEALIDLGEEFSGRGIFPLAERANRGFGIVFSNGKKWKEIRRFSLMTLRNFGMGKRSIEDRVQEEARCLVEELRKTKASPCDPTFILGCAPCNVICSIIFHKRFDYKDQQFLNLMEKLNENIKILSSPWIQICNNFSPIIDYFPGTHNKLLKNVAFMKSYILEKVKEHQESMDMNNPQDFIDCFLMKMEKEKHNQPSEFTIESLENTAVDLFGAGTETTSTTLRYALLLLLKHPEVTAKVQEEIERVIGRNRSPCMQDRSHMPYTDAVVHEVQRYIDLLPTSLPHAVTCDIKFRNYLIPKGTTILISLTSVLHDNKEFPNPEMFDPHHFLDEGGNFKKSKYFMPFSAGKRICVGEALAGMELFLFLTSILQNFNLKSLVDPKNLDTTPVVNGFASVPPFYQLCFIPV
# CYP2C9 inhib = inhibitors of human CYP2C9; P11712; CYP2C9 Supersomes, luciferin-H conversion, luminescence; inhibition, % at 5 µM; 20% of 96,000 active; AID 777;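 active means blocking of liver enzyme CYP2C9 beyond about 50% at 5 µM, limit read from the data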
# PostGolgi yeast = growth inhibition of a yeast mutant, post-Golgi transport screen; post-Golgi transport phenotypic cell assay; inhibition, % at 10 µM; 0.9% of 98,000 active; AID 739;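 further: yeast cells grown in 1536-well plates; yeast grown about 18 h at 30C before absorbance read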
# CYP2C19 act = increases human CYP2C19 enzyme activity; recombinant CYP2C19, luciferin-H EGE luminescence; hits give high values; 0 = fully inhibited enzyme, 1 = untreated enzyme; P33261; 96,000 tested, under 10 active; activation factor at 5 µM;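 active means activation factor of at least 2 at 5 µM in the primary screen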;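 further: 0 = wells with 2.5 mM tranylcypromine and 1 = vehicle-only wells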
# The depositor's hits bear a star; . = not tested or not shown. Unless noted, no stated cut-off is given here; in the data, active means inhibition above about 30%; inactive means the rest.
SMILES,PostGolgi ctrl,CYP2C19 inh,CYP2C9 activ,CYP2C9 inhib,PostGolgi yeast,CYP2C19 act
CC(=O)Nc1ccc(NC(=O)Oc2ccccc2)cc1,-8,10,0.9,10,-8,0.9
COc1ccc2[nH]cc(CCN=C3SCC(=O)N3C)c2c1,5,79*,0.6,40,-1,0.2
Cc1ccc(C)c(N2CCN(c3nnnn3-c3ccccc3)CC2)c1,17,99*,0.1,91*,-3,0
COCCn1c(COC)nc2ccccc21,3,5,0.9,12,-2,0.9
Cn1nnnc1SCc1ccc(C(=O)Nc2ccc(Br)cc2)cc1,-6,4,1,-3,14,1
CC(=O)Nc1ccc(S(=O)(=O)N2CCC(NC(=O)c3ccco3)CC2)cc1,14,9,0.7,26,-5,0.9
COc1cc(C(=O)OC(C)C(=O)N2CCc3ccccc3C2)ccc1OCC(=O)N1CCOCC1 (stereo not given),2,17,0.5,46,2,0.8
O=C(c1cnccn1)N1CCN(C/C=C/c2ccccc2)CC1,1,8,1,3,-7,0.9
CC1CCN(C(=O)COc2ccccc2F)CC1,7,25,1,-2,20,0.8
Cc1ccc(N(CC(=O)Nc2ccc3c(c2)OCCO3)S(=O)(=O)c2c(C)n[nH]c2C)cc1,-2,62*,0.3,74*,-1,0.4
Cc1ccc(-c2noc(CCC(=O)NC3CCCc4ccccc43)n2)cc1 (stereo not given),12,4,0.4,62*,25,1
CCOC(=O)c1ccc(CSc2nnc(C)n2N)o1,5,-22,0.8,20,5,1.2
O=C(CSc1nnc(Cc2cc(=O)[nH]c(=O)[nH]2)n1-c1ccccc1)NCC1CCCO1 (stereo not given),5,-10,1,-4,-1,1.1
Cc1ccc(CN(c2ccc(C(=O)NCc3ccccn3)cc2)S(C)(=O)=O)cc1,8,32,0.8,25,-8,0.7
COc1ccc(C)cc1NC(=O)C(=O)NNC(=O)c1ccco1,12,50,1.5,-53,1,0.5
Fc1cccc(C2CC(c3cccc(Br)c3)Nc3nnnn32)c1 (stereo not given),9,95*,0.1,95*,18,0
CCCCc1nc2n[nH]c(N)c2c2c1CCCC2,8,43,0.9,14,13,0.6
COc1cccc(CC(=O)Nn2c(C)nc3ccccc3c2=O)c1,7,40,0.1,87*,1,0.6
Cc1cc2ccccc2n1CCNC(=O)C(C)Oc1ccccc1 (stereo not given),4,100*,0.1,87*,0,0
CC(C)[C@H](NC(=O)NCc1ccc(Cl)cc1)C(=O)O,6,-8,1.1,-7,6,1.1
CCc1nnc(NC(=O)CSc2nnc(CNc3ccc(F)cc3)n2C2CCCCC2)s1,4,57*,0.3,68*,-3,0.4
CCCc1nc(N)c(C#N)c(-c2cccnc2)c1CC,15,61*,0.8,24,24,0.4
C=CCSc1n[nH]c2nc3c(c(=O)n12)C1(CCCC1)Cc1ccccc1-3,23,-12,0.8,22,5,1.1
CC1(C)Cc2c(sc3c2C2=NCCN2C=N3)CS1,10,-16,1,-3,2,1.2
O=C(NCC(F)(F)F)Nc1ncccn1,22,-4,1,2,-1,1
SMILES,PostGolgi ctrl,CYP2C19 inh,CYP2C9 activ,CYP2C9 inhib,PostGolgi yeast,CYP2C19 act
CCN(CC)C(=O)CSc1nc2ccc(NC(=O)CSc3nccn3C)cc2s1,-5,.,.,.,-5,.
COC(=O)c1cc(OC)c(OC)cc1NC(=O)Cn1nnc(-c2ccccc2Cl)n1,22,14,0.8,19,-6,0.9
COc1cccc(-n2c(Cc3cc(=O)[nH]c(=O)[nH]3)nnc2SCC(=O)N2CCCCCC2)c1,3,-9,0.9,8,-8,1.1
Cn1c(=O)c2cc(NC(=O)c3ccccc3Cl)c(=O)oc2n(C)c1=O,-2,-1,0.8,18,1,1
CCc1cccc(Nc2cc(C)nc3nc(C)nn23)c1,0,.,.,.,0,.
N#Cc1nc(-c2cccs2)oc1N1CCN(c2ccccc2)CC1,27,41,0.6,39,9,0.6
Cc1ccccc1-c1nnn(CC(=O)NCc2ccc3c(c2)OCO3)n1,17,47,0.2,82*,-10,0.5
O=C(COc1ccc(Cl)cc1Cl)NCCCN1CCOCC1,18,19,0.8,22,65*,0.8
O=C(NC1CCCCC1)N1CCCc2ccccc21,2,53*,0.9,14,-1,0.5
O=C(COC(=O)c1c2c(nc3ccccc13)CCCC2)Nc1ccc2c(c1)OCO2,26,76*,0.2,77*,18,0.2
CC(/C=C(\NC(=O)c1ccccc1)C(=O)N=Nc1c(O)[nH]c2ccc(C)cc12)=C\c1ccccc1,7,16,0.5,53*,-14,0.8
O=C(O)Cn1c(-c2cscn2)nc2ccccc21,8,-18,1.2,-17,-16,1.2
CCOc1ccc2c(c1)-c1c(ssc1=S)C(C)(C)N2,31*,72*,0.3,72*,7,0.3
CCCOc1ccc(C(=O)CCNc2ccc(C)c(Cl)c2)cc1,5,60*,0.8,20,2,0.4
CC1(c2ccco2)NC(=O)NC1=O (stereo not given),-2,.,.,.,7,.
O=C(/C=C/Nc1ccccc1Br)c1ccccn1,-6,23,1,-1,9,0.8
CCOC(=O)c1sc(C)c2c(=O)n(CCc3ccccc3)nnc12,4,-8,1,-1,13,1.1
CCOc1ccc(-c2noc(-c3ccncc3)n2)cc1OCC,4,70*,0.2,80*,23,0.3
COC(=O)C1=C(C(=O)c2ccc(C)cc2)C(c2ccc(OC)c(OC)c2)n2nnnc2N1 (stereo not given),1,-9,1.2,-23,-2,1.1
CCOC(=O)COc1ccc(S(=O)(=O)Nc2ccc(C)cc2)cc1,14,20,0.4,59*,5,0.8
N#Cc1nc(Cc2cccc3ccccc23)oc1N1CCCCC1,36*,32,0.8,18,-3,0.7
CCOC(=O)c1c(NC(=O)OC)sc2c1CCC2,4,1,1.1,-9,-6,1
Cc1c(C(=O)NCCC2=CCCCC2)cccc1[N+](=O)[O-],11,25,1,-2,-3,0.7
O=C(Cn1nc(C(F)(F)F)c2c1CCCC2)NC1CCCC1,3,32,1.2,-24,-42,0.7
CCCCCCC(=O)Nc1nc(C)c(-c2csc(Nc3cc(Cl)ccc3C)n2)s1,3,37,0.6,38,-5,0.6
CCN(CC)C(=O)Cn1nc(C)c2ccccc2c1=O,-9,-1,1.1,-9,23,1
O=C(c1ccc(COCC(F)(F)F)o1)N1CCCCCC1,16,51*,1,4,10,0.5
Cc1cc(C(=O)NC2CCCc3ccccc32)no1 (stereo not given),5,41,0.9,13,-1,0.6
